PubChem BioAssay AID1159580 (chemical genetic matrix, 2015)
Values joined by “and” are separate entries in the source; they are usually repeats but may differ in a detail not shown here. Equal values may be shown once. In all, about 5,500 compounds went through this assay and about 2,000 (36%) were called active. Roughly 18% stayed inconclusive and do not appear here. No stated cut-off is given here; in the data, active means normalized growth mostly below about 0.91 (no sharp cut-off); inconclusive means no clear call, values can overlap the other calls; inactive means mostly above about 0.92. This is one part of the list.

Experiment: chemical genetic growth profiling, strain panel (AID 1159580);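 further: tested at 20 µM; growth read once vehicle control cultures reached saturation at 30 °C; 1 = growth at the plate median or of vehicle wells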
Settings: S. cerevisiae deletion strains, growth OD

Measured: normalized growth

NC(N)=NCCCCN=C(N)N
inactive: locus YAL013W, strain DEP1, stronger effect = lower value 0.997 | locus YAL021C, strain ccr4, stronger effect = lower value 0.993 | locus YAL026C, strain drs2, stronger effect = lower value 0.984 | locus YAL030W, strain snc1, stronger effect = lower value 1 | locus YAL040C, strain CLN3, stronger effect = lower value 1.01 | locus YBL061C, strain skt5, stronger effect = lower value 1.01 | locus YBR009C, strain hhf1, stronger effect = lower value 1.01 | locus YBR021W, strain FUR4, stronger effect = lower value 1.04 | locus YBR023C, strain chs3, stronger effect = lower value 1.01 | locus YBR171W, strain sec66, stronger effect = lower value 0.986 | locus YBR229C, strain ROT2, stronger effect = lower value 0.957 | locus YBR231C, strain swc5, stronger effect = lower value 1 | locus YBR279W, strain paf1, stronger effect = lower value 0.992 | locus YCL011C, strain gbp2, stronger effect = lower value 1.01 | locus YCL016C, strain dcc1, stronger effect = lower value 1.01 | locus YCL029C, strain bik1, stronger effect = lower value 0.989 | locus YCL061C, strain MRC1, stronger effect = lower value 1 | locus YCL069W, strain vba3, stronger effect = lower value 0.984 | locus YCR088W, strain abp1, stronger effect = lower value 1 | locus YDL005C, strain med2, stronger effect = lower value 0.998 | locus YDL035C, strain GPR1, stronger effect = lower value 0.985 | locus YDL040C, strain nat1, stronger effect = lower value 1 | locus YDL074C, strain BRE1, stronger effect = lower value 0.957 | locus YDL101C, strain DUN1, stronger effect = lower value 0.953 | locus YDL134C, strain PPH21, stronger effect = lower value 0.995 | locus YDL185W, strain tfp1, stronger effect = lower value 0.968 | locus YDL192W, strain arf1, stronger effect = lower value 0.992 | locus YDR001C, strain nth1, stronger effect = lower value 1 | locus YDR069C, strain doa4, stronger effect = lower value 0.999 | locus YDR101C, strain arx1, stronger effect = lower value 1 | locus YDR137W, strain rgp1, stronger effect = lower value 1.01 | locus YDR150W, strain NUM1, stronger effect = lower value 0.983 | locus YDR159W, strain sac3, stronger effect = lower value 1 | locus YDR162C, strain NBP2, stronger effect = lower value 0.948 | locus YDR195W, strain ref2 0.984 | locus YDR297W, strain sur2, stronger effect = lower value 0.999 | locus YDR318W, strain mcm21, stronger effect = lower value 1.01 | locus YDR334W, strain swr1, stronger effect = lower value 0.99 | locus YDR335W, strain msn5, stronger effect = lower value 0.997 | locus YDR388W, stronger effect = lower value 0.996 | locus YDR392W, strain spt3, stronger effect = lower value 0.946 | locus YDR502C, strain sam2, stronger effect = lower value 0.991 | locus YEL003W, strain gim4, stronger effect = lower value 0.993 | locus YEL037C, strain rad23, stronger effect = lower value 0.964 | locus YEL061C, strain CIN8 (second series), stronger effect = lower value 0.991 | locus YEL061C, strain CIN8, stronger effect = lower value 0.989 | locus YER002W, strain NOP16, stronger effect = lower value 1 | locus YER015W, strain faa2, stronger effect = lower value 0.997 | locus YER016W, strain bim1, stronger effect = lower value 1 | locus YER110C, stronger effect = lower value 0.99 | locus YER111C, strain swi4, stronger effect = lower value 0.99 | locus YER155C, strain BEM2 (second series), stronger effect = lower value 1.01 | locus YER155C, strain BEM2, stronger effect = lower value 1 | locus YER167W, strain BCK2, stronger effect = lower value 1.01 | locus YFR010W, strain ubp6, stronger effect = lower value 0.98 | locus YGL078C, strain dbp3, stronger effect = lower value 0.996 | locus YGL086W, strain mad1, stronger effect = lower value 1.01 | locus YGL167C, strain pmr1, stronger effect = lower value 1.01 | locus YGL173C, strain kem1, stronger effect = lower value 0.995 | locus YGL227W, strain vid30, stronger effect = lower value 1 | locus YGL240W, strain doc1, stronger effect = lower value 1 | locus YGL248W, strain PDE1, stronger effect = lower value 0.994 | locus YGL253W, strain hxk2, stronger effect = lower value 1 | locus YGR078C, strain PAC10, stronger effect = lower value 0.969 and 0.994 | locus YGR135W, strain pre9, stronger effect = lower value 0.982 | locus YGR229C, strain SMI1, stronger effect = lower value 0.999 | locus YGR252W, strain gcn5, stronger effect = lower value 1.03 | locus YHR013C, strain ard1, stronger effect = lower value 1 | locus YHR027C, strain rpn1, stronger effect = lower value 1 | locus YHR030C, strain SLT2, stronger effect = lower value 1 and 0.976 | locus YHR079C, strain IRE1 (second series), stronger effect = lower value 1.01 | locus YHR079C, strain IRE1, stronger effect = lower value 0.986 | locus YHR094C, strain hxt1, stronger effect = lower value 1.01 | locus YHR129C, strain ARP1, stronger effect = lower value 0.994 | locus YHR142W, strain chs7, stronger effect = lower value 1 | locus YHR200W, strain rpn10, stronger effect = lower value 1.01 | locus YIL066C, strain RNR3, stronger effect = lower value 0.969 | locus YIL073C, strain SPO22, stronger effect = lower value 1.03 | locus YIL125W, strain kgd1, stronger effect = lower value 0.992 | locus YIR030C, strain dcg1, stronger effect = lower value 0.993 | locus YJL092W, strain hpr5, stronger effect = lower value 0.999 | locus YJL095W, strain BCK1 (second series), stronger effect = lower value 1.01 | locus YJL095W, strain BCK1, stronger effect = lower value 0.992 and 0.985 | locus YJL115W, strain asf1, stronger effect = lower value 0.993 | locus YJL129C, strain trk1, stronger effect = lower value 1.02 | locus YJL134W, strain LCB3, stronger effect = lower value 0.989 | locus YJL154C, strain vps35, stronger effect = lower value 0.992 | locus YJL164C, strain tpk1, stronger effect = lower value 1.01 | locus YJL166W, strain qcr8, stronger effect = lower value 1.01 | locus YJL168C, strain set2, stronger effect = lower value 0.992 | locus YJL187C, strain SWE1 (second series), stronger effect = lower value 0.969 | locus YJL187C, strain SWE1, stronger effect = lower value 1.01 | locus YJR043C, strain POL32, stronger effect = lower value 1.02 | locus YJR066W, strain TOR1, stronger effect = lower value 0.99 | locus YJR075W, strain HOC1, stronger effect = lower value 0.94
